Source: ChEMBL document CHEMBL3433997, “St. Jude Leishmania screening dataset” (2016)

Molecular target: Hexose transporter 1 (Plasmodium falciparum) (UniProt O97467)
Test: ST_JUDE_LEISH: Cytotoxicity at 2uM final concentration against transgenic Leishmania Mexicana promastigotes LmPfHT that are glucose transport deficient and complemented with the Plasmodium falciparum hexose transporter. Activity is measured by DNA content using SYBR green in vitro
Format: functional

| Compound | inhibition [%] |
| --- | --- |
| NC1CCN(Cc2ccc(-c3ccc(-c4nc5cc(F)ccc5[nH]4)cc3)cc2)C1 (centres undefined) | 4.78 |
| OCCN1CCN(Cc2cccc(-c3ccc(-c4nc5cc(C(F)(F)F)ccc5[nH]4)s3)c2)CC1 | -3.19 |
| CCCN(C(=O)c1ccccc1C)c1nnc(-c2ccccc2C)s1 | 0.17 |
| C=CCN1C(=O)c2[nH]nc(-c3cc(C)c(C)cc3O)c2C1c1cccc(Br)c1 (centres undefined) | 1.25 |
| CN1CCN(Cc2c(O)ccc3c(=O)c(Oc4ccc(C(C)(C)C)cc4)c(C(F)(F)F)oc23)CC1 | 74.1 |
| CCN1CCC(N(CCCCCCc2ccc(C(F)(F)F)cc2)C(=O)Cn2c(CCc3cccc(F)c3F)cc(=O)c3ccccc32)CC1 | 3.94 |
| COc1cc(-c2[nH]c(-c3ccc(OCCN(C)C)cc3)cc2-c2ccncc2)ccc1Cl | 1.55 |
| CN(C)C=Nc1ccc(OCCCCCCOc2ccc(N=CN(C)C)cc2)cc1 | 3.26 |
| O=C(/C=C/c1ccc(Cl)c(Cl)c1)NCCCCCN1CCN(C(=O)Nc2ccc(OC(F)F)cc2)CC1 | 1.76 |
| COc1cc(NC(=O)/C=C/c2cccc3cc[nH]c23)ccc1OCCN(C(C)C)C(C)C | 1.55 |
| CN1CCCCC1CCc1cc(C(=O)Nc2ccc(-c3ccc(O)cc3)cc2)ccc1O (centres undefined) | 1.76 |
| Nc1ccc(-c2nc3cc(Oc4ccc5[nH]c(-c6ccc(N)cc6)nc5c4)ccc3[nH]2)cc1 | 0.6 |
| CON=Cc1ccn(-c2ccc(O)c3c2C[C@H]2C[C@H]4[C@H](N(C)C)C(O)=C(C(N)=O)C(=O)[C@@]4(O)C(O)=C2C3=O)c1 | 4.25 |
| COc1cc(-c2nc(-c3ccc([N+](=O)[O-])cc3)c(-c3ccccc3)[nH]2)cc(OC)c1O | 5.84 |
